Several values for one entry are separate records, joined by “and”; a condition that tells them apart may be missing. Identical values can stand only once.
Tests used:
[1] = test system: Tyrosine-protein kinase ABL1 (Homo sapiens), P00519 [T315I]; conditions: at 1 µM
[2] = test system: Tyrosine-protein kinase ABL1 (Homo sapiens), P00519 [Y253F]; conditions: at 0.1 µM
[3] = test system: Tyrosine-protein kinase ABL1 (Homo sapiens), P00519 [Y253F]; conditions: at 1 µM
[4] = target: Tyrosine-protein kinase ABL1 (Homo sapiens) (UniProt P00519); conditions: at 0.1 µM
[5] = target: Tyrosine-protein kinase ABL1 (Homo sapiens) (UniProt P00519); conditions: at 1 µM
[6] = target: ALK tyrosine kinase receptor (Homo sapiens) (UniProt Q9UM73); conditions: at 0.1 µM
ALK tyrosine kinase receptor (Homo sapiens), sequence (Q9UM73 19-1620 limits assumed): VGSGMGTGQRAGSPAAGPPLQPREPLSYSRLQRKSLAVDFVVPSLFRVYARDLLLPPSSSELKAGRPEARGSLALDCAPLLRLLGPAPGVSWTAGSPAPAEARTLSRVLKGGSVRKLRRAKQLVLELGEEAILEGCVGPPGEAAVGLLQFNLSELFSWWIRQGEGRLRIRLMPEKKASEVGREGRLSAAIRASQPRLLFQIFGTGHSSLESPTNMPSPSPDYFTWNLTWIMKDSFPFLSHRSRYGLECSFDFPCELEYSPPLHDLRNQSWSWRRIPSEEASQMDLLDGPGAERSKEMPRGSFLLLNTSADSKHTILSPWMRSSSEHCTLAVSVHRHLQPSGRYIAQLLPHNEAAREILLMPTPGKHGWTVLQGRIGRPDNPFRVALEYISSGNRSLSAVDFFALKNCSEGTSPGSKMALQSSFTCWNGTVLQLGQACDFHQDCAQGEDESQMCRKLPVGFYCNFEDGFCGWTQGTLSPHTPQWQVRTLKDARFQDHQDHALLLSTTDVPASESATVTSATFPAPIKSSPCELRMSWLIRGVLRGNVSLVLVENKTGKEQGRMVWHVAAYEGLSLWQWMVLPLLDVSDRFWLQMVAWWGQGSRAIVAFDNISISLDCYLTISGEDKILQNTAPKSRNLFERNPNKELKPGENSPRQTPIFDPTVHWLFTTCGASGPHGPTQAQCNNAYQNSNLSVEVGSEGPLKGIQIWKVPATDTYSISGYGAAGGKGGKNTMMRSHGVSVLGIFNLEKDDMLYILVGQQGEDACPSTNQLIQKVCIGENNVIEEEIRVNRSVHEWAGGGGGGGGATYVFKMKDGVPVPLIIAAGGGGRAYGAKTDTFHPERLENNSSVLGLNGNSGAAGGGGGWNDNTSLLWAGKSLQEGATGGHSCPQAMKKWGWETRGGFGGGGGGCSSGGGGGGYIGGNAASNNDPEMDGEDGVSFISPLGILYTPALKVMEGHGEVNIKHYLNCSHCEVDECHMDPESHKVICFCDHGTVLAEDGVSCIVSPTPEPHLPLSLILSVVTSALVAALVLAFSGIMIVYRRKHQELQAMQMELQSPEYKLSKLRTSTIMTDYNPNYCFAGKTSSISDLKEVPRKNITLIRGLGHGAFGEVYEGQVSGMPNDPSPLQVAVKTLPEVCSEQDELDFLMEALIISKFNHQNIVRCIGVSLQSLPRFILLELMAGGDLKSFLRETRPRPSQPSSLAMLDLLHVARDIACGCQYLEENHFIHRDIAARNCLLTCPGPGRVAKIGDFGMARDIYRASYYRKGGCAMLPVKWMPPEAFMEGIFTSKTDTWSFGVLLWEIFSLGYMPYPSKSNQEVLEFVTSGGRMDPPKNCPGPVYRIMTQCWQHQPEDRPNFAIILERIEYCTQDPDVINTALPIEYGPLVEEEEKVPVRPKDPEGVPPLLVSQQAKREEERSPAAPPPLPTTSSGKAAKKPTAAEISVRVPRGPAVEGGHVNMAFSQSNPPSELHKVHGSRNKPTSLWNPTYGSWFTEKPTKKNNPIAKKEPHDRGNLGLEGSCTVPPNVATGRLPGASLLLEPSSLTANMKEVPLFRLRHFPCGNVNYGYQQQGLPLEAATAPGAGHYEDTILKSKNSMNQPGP

[7] = target: ALK tyrosine kinase receptor (Homo sapiens) (UniProt Q9UM73); conditions: at 1 µM
[8] = target: Tyrosine-protein kinase ABL2 (Homo sapiens) (UniProt P42684); conditions: at 0.1 µM
Tyrosine-protein kinase ABL2 (Homo sapiens), sequence (P42684 whole entry): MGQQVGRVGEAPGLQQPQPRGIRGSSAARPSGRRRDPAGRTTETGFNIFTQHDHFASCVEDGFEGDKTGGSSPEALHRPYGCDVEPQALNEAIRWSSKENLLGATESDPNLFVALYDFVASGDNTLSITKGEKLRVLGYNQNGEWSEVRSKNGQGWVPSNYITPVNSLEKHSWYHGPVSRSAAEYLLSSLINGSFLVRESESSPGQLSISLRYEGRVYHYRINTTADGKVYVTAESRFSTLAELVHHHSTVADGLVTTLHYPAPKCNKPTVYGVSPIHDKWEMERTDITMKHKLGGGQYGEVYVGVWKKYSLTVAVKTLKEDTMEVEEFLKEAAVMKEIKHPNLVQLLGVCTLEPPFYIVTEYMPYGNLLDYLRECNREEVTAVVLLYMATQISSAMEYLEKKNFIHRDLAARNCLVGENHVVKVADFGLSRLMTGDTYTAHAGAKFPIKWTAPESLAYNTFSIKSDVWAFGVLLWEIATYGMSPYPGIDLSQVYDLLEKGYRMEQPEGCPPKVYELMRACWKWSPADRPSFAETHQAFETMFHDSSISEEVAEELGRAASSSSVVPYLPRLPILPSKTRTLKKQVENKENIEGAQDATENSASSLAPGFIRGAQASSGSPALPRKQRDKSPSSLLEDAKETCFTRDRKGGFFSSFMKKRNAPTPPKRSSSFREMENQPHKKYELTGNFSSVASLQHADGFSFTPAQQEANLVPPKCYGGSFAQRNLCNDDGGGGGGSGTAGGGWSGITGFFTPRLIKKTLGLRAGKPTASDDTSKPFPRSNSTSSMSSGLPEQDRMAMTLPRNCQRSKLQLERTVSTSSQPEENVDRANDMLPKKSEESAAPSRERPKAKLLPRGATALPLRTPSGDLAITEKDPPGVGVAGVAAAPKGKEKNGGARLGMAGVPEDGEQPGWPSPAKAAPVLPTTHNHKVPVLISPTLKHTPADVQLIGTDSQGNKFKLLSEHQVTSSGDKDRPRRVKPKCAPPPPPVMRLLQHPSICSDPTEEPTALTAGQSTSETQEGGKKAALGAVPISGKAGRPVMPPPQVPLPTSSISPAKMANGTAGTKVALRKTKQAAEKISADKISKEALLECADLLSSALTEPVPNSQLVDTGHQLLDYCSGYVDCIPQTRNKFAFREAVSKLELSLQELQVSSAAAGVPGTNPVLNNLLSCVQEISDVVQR

[9] = target: Tyrosine-protein kinase ABL2 (Homo sapiens) (UniProt P42684); conditions: at 1 µM
[10] = target: Tyrosine-protein kinase receptor UFO (Homo sapiens) (UniProt P30530); conditions: at 0.1 µM;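 further: values are mean percent inhibition of AXL from the GSK PKIS screen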
Tyrosine-protein kinase receptor UFO (Homo sapiens), sequence (P30530 whole entry): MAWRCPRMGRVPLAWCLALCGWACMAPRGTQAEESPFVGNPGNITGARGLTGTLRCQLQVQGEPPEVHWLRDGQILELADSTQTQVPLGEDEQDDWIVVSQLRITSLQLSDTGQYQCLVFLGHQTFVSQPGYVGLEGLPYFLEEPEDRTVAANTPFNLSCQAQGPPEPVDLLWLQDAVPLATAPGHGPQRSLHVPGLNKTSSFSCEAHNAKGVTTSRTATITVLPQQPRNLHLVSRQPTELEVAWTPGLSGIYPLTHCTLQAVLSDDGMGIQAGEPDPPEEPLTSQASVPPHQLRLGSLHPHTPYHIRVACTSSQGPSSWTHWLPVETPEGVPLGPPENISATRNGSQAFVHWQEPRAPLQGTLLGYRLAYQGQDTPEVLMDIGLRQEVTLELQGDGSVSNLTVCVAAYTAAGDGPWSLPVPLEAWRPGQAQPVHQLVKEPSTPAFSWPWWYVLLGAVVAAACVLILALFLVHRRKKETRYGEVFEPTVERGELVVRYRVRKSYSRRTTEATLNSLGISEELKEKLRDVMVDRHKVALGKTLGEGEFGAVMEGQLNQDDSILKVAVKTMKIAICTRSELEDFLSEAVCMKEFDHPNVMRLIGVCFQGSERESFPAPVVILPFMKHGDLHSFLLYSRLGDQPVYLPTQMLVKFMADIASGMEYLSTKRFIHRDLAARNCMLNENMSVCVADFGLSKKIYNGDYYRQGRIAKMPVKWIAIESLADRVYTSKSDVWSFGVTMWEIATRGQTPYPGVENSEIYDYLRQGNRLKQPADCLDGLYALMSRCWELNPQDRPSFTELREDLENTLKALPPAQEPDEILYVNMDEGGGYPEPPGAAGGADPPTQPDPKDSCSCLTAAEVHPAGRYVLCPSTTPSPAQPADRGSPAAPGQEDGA

SMILES	inhibition [1]	inhibition [2]	inhibition [3]	inhibition [4]	inhibition [5]	inhibition [6]	inhibition [7]	inhibition [8]	inhibition [9]	inhibition [10]
COc1cc2c(cc1Nc1nc(Nc3cccc(F)c3C(N)=O)c3cc[nH]c3n1)N(C(=O)CN1CCN(C(C)C)CC1)CC2	2.05%	-2.26%	1.07%	-1.27%	-0.09%	62.8%	82.3%	-1.03%	-1.11%	-1.56%
COc1cc(N2CCN(C(C)C)CC2)ccc1Nc1nc(Nc2cccc3ncccc23)c2cc[nH]c2n1	0.12%	0.03%	2.91%	1.91%	9.59%	51.7%	86.3%	4.93%	8.07%	1.7%
Cc1cc(O)cc(C)c1/C=C/c1cncc(C(N)=O)c1	7.26%	27.8%	73.6%	15.1%	66%	3.62%	4.41%	12.2%	59.3%	-2.07%
Nc1nonc1-c1nc2cnccc2n1C1CC1	2.56% and 3.11%	3.83% and 3.92%	4.12% and 4.54%	5.16% and -2.65%	8.03% and 2.25%	2.63% and -1.89%	5.84% and 0.48%	3.44% and -2.1%	5.37% and -2.96%	-7.63% and -3.39%
CS(=O)(=O)CCNCc1ccc(-c2ccc3ncnc(Nc4ccc(OCc5cccc(C(F)(F)F)c5)cc4)c3c2)o1	2.39%	2.96%	3.54%	6.46%	8.69%	3%	5.12%	4.21%	8.35%	-6.74%
N#Cc1cccc(Nc2ncc(-c3ccccc3)o2)c1	10.4%	4.28%	21.7%	3.9%	20.6%	1.63%	2.63%	4.38%	20.3%	-2.1%
OCCCNc1nccc(-c2c(-c3ccc(F)cc3)nn3cc(C(F)(F)F)ccc23)n1	1.6%	4.75%	4.88%	6.03%	11.5%	1.23%	2.86%	3.63%	7.2%	-4.91%
CC1=C(C(=O)Nc2ccc3[nH]ncc3c2)C(c2ccc(F)cc2)N=C(c2ccc(C(F)(F)F)nc2)N1 (stereo not given)	2.27%	3.86%	2.79%	3.97%	10.4%	4.23%	4.29%	3.72%	8.41%	-1.91%
COc1cc(Nc2ncc(-c3ccccc3)o2)cc(OC)c1	13.2%	13.2%	50.9%	8.41%	35.4%	2.73%	4.06%	5.68%	29.4%	-6.45%
Cc1cc(O)cc(C)c1/C=C/c1cncc(C(=O)OC(C)(C)C)c1	4.07%	9.34%	38.4%	5.51%	31.9%	3.06%	5.54%	8.31%	36.2%	-3.22%
CS(=O)(=O)CCNCc1ccoc1-c1ccc2ncnc(Nc3ccc(OCc4ccccc4)cc3)c2c1	0.75%	0.71%	-0.62%	2.05%	0.92%	-0.16%	1.21%	1.41%	3.46%	-0.99%
COc1ccc(Nc2ncc(-c3ccccc3)o2)cc1OC	18.9%	11.1%	54.3%	7.03%	58%	1.69%	4.78%	9.21%	57.1%	0.18%
Fc1ccc(Nc2nccc(-c3c(-c4ccc(C(F)(F)F)cc4)nn4ncccc34)n2)cc1F	0.93%	3.58%	2.19%	5.29%	5.12%	3.18%	6.53%	3.43%	4.03%	-5.49%
CN1CCC(C(=O)Nc2n[nH]c3nc(-c4ccc(O)cc4)c(Br)cc23)CC1	22.5% and 15.6%	3.92% and 2.19%	15.1% and 9.74%	0.28% and 3.94%	10.7% and 12.2%	2.7% and 5.6%	31.6% and 35.4%	-0.95% and 2.31%	4.33% and 4.83%	-5.65% and -3.46%
O=C1Nc2ccccc2/C1=C1\CCc2cc(O)ccc21	16.2%	5%	15.6%	3.68%	15%	5.54%	25.4%	2.63%	9.37%	-8.77%
CS(=O)(=O)CCNCc1ccc(-c2ccc3ncnc(Nc4ccc(OCc5ccccc5)cc4)c3c2)o1	4.95%	2.39%	4.13%	5.38%	5.59%	2.33%	2.76%	2.73%	4.87%	-3.92%
N#Cc1ccc2c(-c3ccnc(NC4CC4)n3)c(-c3ccc(F)cc3)nn2c1	1.49%	-0.67%	3.58%	-0.74%	6.61%	0.92%	0.32%	0.94%	5.29%	-4.43%
COc1c(C(N)=O)cc(-c2ccc(Cl)cc2)cc1-c1ccc(S(N)(=O)=O)cc1	2.49%	2.41%	4.61%	3.19%	3.54%	5.82%	7.26%	2.13%	3.9%	-6.59%
COC(=O)Nc1nc2cc(Oc3ccc(NC(=O)Nc4ccccc4)cc3)ccc2[nH]1	31.3%	6.49%	18.9%	5.66%	11.3%	1.19%	2.23%	9.07%	16.8%	-7.01%
COc1ccc(-c2nn3ncccc3c2-c2ccnc(Nc3ccc(F)c(F)c3)n2)cc1	16.6%	5.29%	17.1%	3.82%	14.7%	2.49%	8.04%	2.7%	11.9%	-1.84%

SMILES	inhibition [1]	inhibition [2]	inhibition [3]	inhibition [4]	inhibition [5]	inhibition [6]	inhibition [7]	inhibition [8]	inhibition [9]	inhibition [10]
COc1ccccc1-c1cc(/C=C2\C(=O)Nc3ncc(Br)cc32)cc(Br)c1O	5.39%	5.65%	20%	4.63%	27.9%	2.62%	6.47%	3.44%	15.1%	-9.46%
CCS(=O)(=O)c1ccc(OC)c(Nc2ncc(-c3cccc(F)c3)o2)c1	25.1%	52.5%	90.2%	39.8%	77.5%	4.12%	7.35%	32.8%	74.6%	-6.71%
CC1=C(C(=O)Nc2ccc3[nH]nc(C)c3c2)C(c2ccc(C(F)(F)F)cc2)CC(=O)N1 (stereo not given)	2.86%	4.61%	1.36%	7.68%	9.26%	3.26%	6.8%	7.56%	7.08%	-3.17%
CC1(C)CC(n2cnc(-c3ccc(F)cc3)c2-c2ccnc(N)n2)CC(C)(C)N1	4.98%	8%	5.3%	-0.56%	4.28%	-0.41%	1.55%	-1.89%	1.01%	-0.07%
FC(F)(F)CNc1nccc(-c2cnn3ncccc23)n1	0.38%	0.37%	2.04%	1.87%	4%	2.79%	3.31%	0.3%	3.29%	-3.79%
Cc1nnc(-c2cccc(-c3ccc(C(=O)NCC4CC4)cc3)c2)o1	5.17%	2.61%	4.27%	5.41%	9.95%	3.15%	5.21%	3.81%	9.01%	-9.15%
CCCNc1cccc(-n2ncc3c(N/N=C/c4ccncc4)ncnc32)c1	85.8%	42.4%	86.2%	24.3%	75.3%	0.42%	3.35%	11.6%	61.9%	2.01%
CN1CCC(n2cnc(-c3ccc(F)cc3)c2-c2ccnc(NCCO)n2)CC1	6.42%	2.79%	4.11%	3.67%	6.5%	3.71%	5.43%	3.07%	2.99%	-4.58%
CS(=O)(=O)Nc1ccc(-c2ccc3c(NC(=O)C4CC4)n[nH]c3c2)cc1	16.9%	5.2%	9.04%	3.79%	9.67%	3.16%	11%	2.46%	4.71%	-3.54%
NS(=O)(=O)c1ccc(N/N=C2\C(=O)Nc3ccc(C(=O)NCc4ccncc4)cc32)cc1	12.8%	4.33%	19.1%	2.78%	15.2%	1.39%	4.24%	2.79%	9.41%	-1.05%
COc1cccc(-n2ncc3c(N/N=C/c4ccc(C(=O)NCCN(C)C)cc4)ncnc32)c1	95%	93.3%	94.5%	81.7%	83.1%	3.26%	8.56%	73.3%	82%	3.3%
Cc1c2ccc(N(C)c3ccnc(Nc4cccc(S(N)(=O)=O)c4)n3)cc2nn1C	52.2%	43.4%	83.3%	16.7%	64.5%	1.38%	18.8%	19.5%	62.8%	-8.43%
CN(C)CCNC(=O)Nc1ccc(N(C)c2ccnc(Nc3ccc(CS(C)(=O)=O)cc3)n2)cc1	14.5%	7.05%	14.7%	5.68%	19.6%	3.32%	11.7%	5.95%	16.8%	-5.4%
O=C(Nc1n[nH]c2nnc(-c3cccnc3)cc12)C1CC1	3.43%	0.48%	3.53%	3.47%	6.91%	0.19%	1.54%	0.77%	3.61%	0.08%
CN1CCN(Cc2ccc(-c3cc4ncnc(Nc5ccc(OCc6cccc(F)c6)c(Cl)c5)c4s3)o2)CC1	16.3% and 19.7%	4.69% and 4.76%	12.2% and 15.9%	3.24% and 4%	9.31% and 11%	2.64% and 4.3%	8.37% and 11.1%	3.03% and 4.53%	5.38% and 10.7%	-3.61% and -5.96%
CC(C)c1ccc(-c2cc(-c3c[nH]nc3-c3ccccn3)ccn2)cc1	0.44%	1.59%	22.1%	7.53%	45.5%	1.28%	3.08%	8.41%	16.6%	-1.3%
NS(=O)(=O)c1cccc(N/C=C2\C(=O)Nc3ccccc32)c1	8.55%	5.67%	11%	3.17%	10.9%	2.94%	12.7%	4.2%	13.3%	-7.48%
NC(=O)c1ccc2c(-c3ccnc(NCCCO)n3)c(-c3ccc(F)cc3)nn2c1	6.37%	7.28%	8.72%	4.37%	13.2%	3.18%	7.82%	4.85%	10.1%	-6.77%
CS(=O)(=O)Nc1ccc(-c2cc(-c3ccccc3)cc(C(N)=O)c2N)cc1	0.72%	1.53%	2.93%	3.02%	7.08%	0.29%	2.13%	2.05%	7.11%	-4.02%
